The full list was thinned out, with the strongest signals kept by preference.
How the values were obtained:
Assay in all cases: glycan array binding signal (z-score within array); higher = stronger binding
Details in all cases: glycan notation: IUPAC condensed, linker removed
[1] = target: Gal3S(b1-4)[Fuc(a1-3)]GlcNAc
Method in brief: (§1)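 The Consortium for Functional Glycomics database supplied 3228 glycan arrays, of which those lacking an available protein sequence were dropped. The binding signal, a within-array Z-score, was averaged across arrays of the same protein sequence and across linkers. Negative scores can be read as non-binding.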

Gal3S6S(b1-4)GlcNAc6S = target: Gal3S6S(b1-4)GlcNAc6S
Method in brief: as §1

Gal6S(b1-3)GlcNAc6S = target: Gal6S(b1-3)GlcNAc6S
Method in brief: as §1

Gal6S(b1-4)GlcNAc6S = target: Gal6S(b1-4)GlcNAc6S
Method in brief: as §1

[2] = target: GalNAc(a1-3)Fuc(a1-2)Gal(b1-4)GlcNAc(b1-3)[GalNAc(a1-3)Fuc(a1-2)Gal(b1-4)GlcNAc(b1-6)]GalNAc
Method in brief: as §1

[3] = target: GalNAc(b1-3)Gal(a1-4)Gal(b1-4)GlcNAc
Method in brief: as §1

GalNAc(b1-4)Gal(b1-4)Glc = target: GalNAc(b1-4)Gal(b1-4)Glc
Method in brief: as §1

[4] = target: GalNAc(b1-4)GlcNAc(b1-3)GalNAc(b1-4)GlcNAc
Method in brief: as §1

GalNAc(b1-4)GlcNAc6S = target: GalNAc(b1-4)GlcNAc6S
Method in brief: as §1

GalNAc6S(b1-4)GlcNAc = target: GalNAc6S(b1-4)GlcNAc
Method in brief: as §1

[5] = target: GlcA3S(b1-3)Gal(b1-4)GlcNAc(b1-3)Gal(b1-4)Glc
Method in brief: as §1

[6] = target: GlcNAc(b1-2)[GlcNAc(b1-4)]Man(a1-3)[GlcNAc(b1-4)][GlcNAc(b1-2)Man(a1-6)]Man(b1-4)GlcNAc(b1-4)GlcNAc
Method in brief: as §1

[7] = target: GlcNAc(b1-3)Gal(b1-4)GlcNAc(b1-3)Gal(b1-4)GlcNAc(b1-2)[GlcNAc(b1-3)Gal(b1-4)GlcNAc(b1-3)Gal(b1-4)GlcNAc(b1-6)]Man(a1-6)[GlcNAc(b1-3)Gal(b1-4)GlcNAc(b1-3)Gal(b1-4)GlcNAc(b1-2)Man(a1-3)]Man(b1-4)GlcNAc(b1-4)[Fuc(a1-6)]GlcNAc
Method in brief: as §1

[8] = target: GlcNAc(b1-3)Gal(b1-4)GlcNAc(b1-3)Gal(b1-4)GlcNAc(b1-3)Gal(b1-4)GlcNAc(b1-2)[GlcNAc(b1-3)Gal(b1-4)GlcNAc(b1-3)Gal(b1-4)GlcNAc(b1-3)Gal(b1-4)GlcNAc(b1-6)]Man(a1-6)[GlcNAc(b1-3)Gal(b1-4)GlcNAc(b1-3)Gal(b1-4)GlcNAc(b1-3)Gal(b1-4)GlcNAc(b1-2)Man(a1-3)]Man(b1-4)GlcNAc(b1-4)[Fuc(a1-6)]GlcNAc
Method in brief: as §1

[9] = target: GlcNAc(b1-3)Gal(b1-4)GlcNAc(b1-3)Gal(b1-4)GlcNAc(b1-3)Gal(b1-4)GlcNAc(b1-3)Gal(b1-4)GlcNAc(b1-2)Man(a1-3)[GlcNAc(b1-3)Gal(b1-4)GlcNAc(b1-3)Gal(b1-4)GlcNAc(b1-3)Gal(b1-4)GlcNAc(b1-3)Gal(b1-4)GlcNAc(b1-2)Man(a1-6)]Man(b1-4)GlcNAc(b1-4)[Fuc(a1-6)]GlcNAc
Method in brief: as §1

[10] = target: GlcNAc(b1-4)GlcNAc(b1-4)GlcNAc
Method in brief: as §1

Man(a1-6)Man = target: Man(a1-6)Man
Method in brief: as §1

[11] = target: Neu5Ac(a2-3)Gal(b1-3)GalNAc
Method in brief: as §1

[12] = target: Neu5Ac(a2-3)Gal(b1-3)GlcNAc(b1-3)Gal(b1-3)GlcNAc
Method in brief: as §1

[13] = target: Neu5Ac(a2-3)Gal(b1-3)[Fuc(a1-4)]GlcNAc
Method in brief: as §1

[14] = target: Neu5Ac(a2-3)Gal(b1-4)GlcNAc(b1-2)[Neu5Ac(a2-3)Gal(b1-4)GlcNAc(b1-6)]Man(a1-6)[Neu5Ac(a2-3)Gal(b1-4)GlcNAc(b1-2)Man(a1-3)][GlcNAc(b1-4)]Man(b1-4)GlcNAc(b1-4)GlcNAc
Method in brief: as §1

[15] = target: Neu5Ac(a2-3)Gal(b1-4)[Fuc(a1-3)]GlcNAc(b1-3)Gal
Method in brief: as §1

[16] = target: Neu5Ac(a2-3)Gal(b1-4)[Fuc(a1-3)]GlcNAc6S
Method in brief: as §1

[17] = target: Neu5Ac(a2-3)Gal6S(b1-4)[Fuc(a1-3)]GlcNAc
Method in brief: as §1

[18] = target: Neu5Ac(a2-6)Gal(b1-4)GlcNAc(b1-2)Man(a1-3)[GlcNAc(b1-2)Man(b1-4)GlcNAc(b1-2)Man(a1-6)]Man(b1-4)GlcNAc(b1-4)GlcNAc
Method in brief: as §1

[19] = target: Neu5Ac(a2-6)Gal(b1-4)GlcNAc(b1-2)Man(a1-3)[Man(a1-6)]Man(b1-4)GlcNAc(b1-4)GlcNAc
Method in brief: as §1

[20] = target: Neu5Ac(a2-6)Gal(b1-4)GlcNAc(b1-3)Gal(b1-4)[Fuc(a1-3)]GlcNAc(b1-3)Gal(b1-4)[Fuc(a1-3)]GlcNAc
Method in brief: as §1

[21] = target: Neu5Ac(a2-6)Gal(b1-4)GlcNAc6S
Method in brief: as §1

[22] = target: Neu5Ac(a2-8)Neu5Ac(a2-3)Gal(b1-4)GlcNAc
Method in brief: as §1

Binder: KISKRILTGKK [NK11 (Sus scrofa)]
- glycan array binding signal (z-score) [1]: 2.52
- glycan array binding signal (z-score) (Gal3S6S(b1-4)GlcNAc6S): 1.05
- glycan array binding signal (z-score) (Gal6S(b1-3)GlcNAc6S): 3.65
- glycan array binding signal (z-score) (Gal6S(b1-4)GlcNAc6S): 2.58
- glycan array binding signal (z-score) [2]: -0.542
- glycan array binding signal (z-score) [3]: 0.262
- glycan array binding signal (z-score) (GalNAc(b1-4)Gal(b1-4)Glc): -0.229
- glycan array binding signal (z-score) [4]: -0.419
- glycan array binding signal (z-score) (GalNAc(b1-4)GlcNAc6S): 2.55
- glycan array binding signal (z-score) (GalNAc6S(b1-4)GlcNAc): 0.009
- glycan array binding signal (z-score) [5]: -1.34
- glycan array binding signal (z-score) [6]: -0.207
- glycan array binding signal (z-score) [7]: 2.97
- glycan array binding signal (z-score) [8]: 2.73
- glycan array binding signal (z-score) [9]: 0.231
- glycan array binding signal (z-score) [10]: -0.597
- glycan array binding signal (z-score) (Man(a1-6)Man): -0.205
- glycan array binding signal (z-score) [11]: 0.104
- glycan array binding signal (z-score) [12]: -0.342
- glycan array binding signal (z-score) [13]: -0.073
- glycan array binding signal (z-score) [14]: 0.405
- glycan array binding signal (z-score) [15]: 0.515
- glycan array binding signal (z-score) [16]: 3.52
- glycan array binding signal (z-score) [17]: -0.648
- glycan array binding signal (z-score) [18]: 2.33
- glycan array binding signal (z-score) [19]: 1.52
- glycan array binding signal (z-score) [20]: -0.044
- glycan array binding signal (z-score) [21]: 0.729
- glycan array binding signal (z-score) [22]: -1.78

From the supplement of paper PMC8728848
